Assay results reported in PubChem BioAssay (NCATS).
Several values for one entry are separate records, joined by “and”; a condition that tells them apart may be missing. Equal values may be shown once. Results filed as inconclusive are left out. Unmarked numbers belong to inactive results. Activity calls are given as the source filed them. The call rests on the fitted dose curve; in most records, active means well fitted inhibition curve with a large enough effect; inconclusive means small, poorly fitted or top-dose-only effect; inactive means no such curve, though single readings can be large or run the other way.

What follows are compounds tested against Cytochrome P450 2C9 (Homo sapiens) (UniProt P11712) (assay: qHTS Assay for Inhibitors and Substrates of Cytochrome P450 2C9 (AID 883; further: nearly all actives have a fitted effect of over 60% in size)). Details: recombinant CYP2C9, luciferin-H luminescence, 60 min; series mostly up to 11.4 µM; activity change, negative = inhibition: at the top concentration.
Cytochrome P450 2C9 (Homo sapiens), sequence (P11712 whole entry, looked up): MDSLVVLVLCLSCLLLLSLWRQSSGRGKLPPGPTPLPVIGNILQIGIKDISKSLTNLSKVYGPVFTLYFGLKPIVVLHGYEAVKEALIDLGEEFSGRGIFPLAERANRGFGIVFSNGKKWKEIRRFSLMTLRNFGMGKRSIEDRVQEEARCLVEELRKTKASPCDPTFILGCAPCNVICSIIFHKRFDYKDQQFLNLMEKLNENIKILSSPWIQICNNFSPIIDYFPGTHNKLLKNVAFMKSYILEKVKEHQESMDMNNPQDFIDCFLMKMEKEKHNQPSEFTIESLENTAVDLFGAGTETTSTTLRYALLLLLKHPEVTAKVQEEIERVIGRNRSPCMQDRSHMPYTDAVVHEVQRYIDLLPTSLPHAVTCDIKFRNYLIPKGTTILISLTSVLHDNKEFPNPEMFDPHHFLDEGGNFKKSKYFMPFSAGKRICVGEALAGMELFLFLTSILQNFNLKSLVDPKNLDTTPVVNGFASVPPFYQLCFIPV
Method in brief: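 Human CYP2C9 (10nM) with Luciferin-H at 100uM (its KM) in 25mM KPO4; compound preincubated 10 min at 37C, then NADPH regeneration for 60 min at 37C. Luciferin read by luminescence after detection reagent; normalized to 57uM sulphaphenazole as full inhibition.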
On the % scale 0 is the no-effect control and ±100 the full control effect; potency means the concentration at half of the fitted maximal effect.

SMILES	activity change, negative = inhibition	Potency
O=C1C=CC2(OCCCO2)C(Br)=C1	8.67%	
O=Cc1ccc(OC2C=CC(c3ccccc3)OC2CO)cc1 (stereo not given)	0.507%	
COC(=O)NC(c1cccc(C)c1)[C@@]1(C(=O)OC)CCCC1=O (stereo not given in full)	5.89%	
COc1ccc(O[C@H]2C=C[C@@H](c3ccccc3)O[C@H]2COC(=O)CC/C(C)=N/OCC[C@@H]2C=C[C@H](OC(C)=O)[C@H](COC(C)=O)O2)cc1		3.98 µM (active)
COc1cccc(/C=C/C2=CC3(C)CC2(C)C(c2cccc(OC)c2)CC3=O)c1 (stereo not given)		3.16 µM (active)
CCN1C(C)=C(C(=O)OC)C(c2ccccc2)N2C(=O)[C@@]3(C(=O)OC)O[C@@]12C1C(=O)N(C)C(=O)C13 (stereo not given in full)	-3.48%	
CC1CCC(C(=O)O)NC1c1cccc(N2CCCC2=O)c1 (stereo not given)	2.12%	
CCCNC(=O)OC[C@H]1O[C@@H](CCO/N=C\[C@@H](NS(=O)(=O)c2ccc(C)cc2)[C@H](C)/C=C\CC(=O)OC)C=C[C@@H]1Oc1ccc(OC)cc1		3.98 µM (active)
CC(=O)c1ccc(C2C=CC(Oc3ccc(-c4ccccc4)cc3)C(CO)O2)cc1 (stereo not given)		3.98 µM (active)
C=CCC1C=CC(OC(=O)OCC)C(COC(=O)OCC)O1 (stereo not given)	-0.155%	
CC1(C)OC(C(O)(c2cc(F)c(F)c(F)c2)c2cc(F)c(F)c(F)c2)C(C(O)(c2cc(F)c(F)c(F)c2)c2cc(F)c(F)c(F)c2)O1 (stereo not given)	-5.61%	
COC(=O)NC(c1cccc(F)c1)[C@]1(C(C)=O)CCCC1=O (stereo not given in full)	35.2%	
COC(=O)C/C=C\[C@@H](C)[C@@H](/C=N\O[C@@H](C)c1cc(-c2c(C)cc(C)cc2C)no1)NS(=O)(=O)c1ccc(C)cc1		2.51 µM (active)
COc1ccc(/C=C/NC(=O)Cc2ccc(OC)c(OC)c2)cc1		inactive
O=C(/C=N/O)NCCCCNC(=O)/C=N/O	2.1%	
COc1ccc(O[C@H]2C=C[C@@H](c3ccccc3)O[C@H]2COC(=O)CC/C(C)=N\O[C@@H](C)c2cn([C@H](CO)Cc3ccccc3)nn2)cc1		1.26 µM (active)
CC12C=C(/C=C/c3ccc(Br)cc3)C(C)(C1)C(c1ccc(Br)cc1)CC2=O (stereo not given)		2.51 µM (active)
C=CCC1(c2ccccc2)Oc2ccc(C)cc2-c2nc3cc(Cl)c(Cl)cc3nc21 (stereo not given)	18.4%	
OCC1OC(c2ccccc2)C=CC1Oc1cc(Cl)cc(Cl)c1 (stereo not given)	3.77%	
COC(=O)[C@@H]1CC[C@H](C)[C@@H](c2ccc(C)cc2)N1C(=O)c1ccc(/C=N\O[C@@H](C)c2cn([C@H](CO)Cc3ccccc3)nn2)cc1		3.16 µM (active) and 2.51 µM (active)

SMILES	activity change, negative = inhibition	Potency
CNc1ccccc1C(=O)OCC(=O)c1ccccc1	27.7%	
CC12C=C(/C=C/C=C/c3ccccc3)C(C)(C1)C(/C=C/c1ccccc1)CC2=O (stereo not given)		3.16 µM (active)
CC12CC3OS(=O)OC3CC3C4C(C(OCc5ccccc5)C31)C42 (stereo not given)	-21.8%	
CC1C=CCCOC1c1ccccc1 (stereo not given)	-8.2%	
COc1ccc(OCC2CC3C(CCC(C)C3c3ccc(Br)cc3)C(=O)O2)cc1 (stereo not given)	0.715%	
COc1ccc(O[C@H]2C=C[C@@H](c3ccccc3)O[C@H]2COC(=O)CC/C(C)=N\OC[C@@H](O)[C@H]2O[C@H]3OC(C)(C)O[C@H]3[C@@H]2O)cc1		1.58 µM (active)
CCCCc1nc2c(c3c1CC(C)OC3)CN(CCC(C)C)CC2 (stereo not given)	6.19%	
COC(=O)NC(c1ccccc1)[C@]1(C(C)=O)CCCC1=O (stereo not given in full)	31.4%	
CCOC(=O)[C@]1(C(NC(=O)OC)c2cccc(C)c2)CCCC1=O (stereo not given in full)	11.3%	
COC(=O)/C=C/C1c2ccccc2C(OC)C1C (stereo not given)	2.29%	
COC(=O)CC1=COC(O)C2C(CO)=CC[C@@H]12 (stereo not given in full)	15.5%	
CC1CCC(C(=O)O)NC1c1ccc(-c2ccco2)cc1 (stereo not given)	32.9%	
COC(=O)NC(CC(C)=O)c1ccc(F)cc1 (stereo not given)	15.8%	
Cc1ccc(S(=O)(=O)N[C@@H](CCc2ccccc2)CC(=O)C(C)(C)C)cc1		3.98 µM (active)
C=C(C)C(O)/C=C/c1ccc(Br)cc1 (stereo not given)		3.16 µM (active)
CC12C=C(/C=C/c3ccc(F)cc3)C(C)(C1)C(c1ccc(F)cc1)CC2=O (stereo not given)	-24.9%	
CN1CCc2nc(-c3ccccc3)c(-c3ccccc3)cc2C1	33.6%	
COC(=O)NC(c1ccccc1)C(C#N)C(=O)OC (stereo not given)	13.3%	
CCOC(=O)OCC1OC(C#Cc2ccccc2)C=CC1Oc1cccc(N(C)C)c1 (stereo not given)		2.51 µM (active)
CC1CCC2C(=O)N3C(CCC(C)C3c3ccc(-c4ccco4)cc3)C(=O)N2C1c1ccc(-c2ccco2)cc1 (stereo not given)	3.78%	

Each compound was assayed against Cytochrome P450 3A4 (Homo sapiens) (UniProt P08684) (assay: qHTS Assay for Inhibitors and Substrates of Cytochrome P450 3A4 (AID 884; further: nearly all actives have a fitted effect of over 50% in size)). Details: recombinant CYP3A4, Luciferin-PPXE luminescence; series mostly up to 57.1 µM; activity change, negative = inhibition: at the top concentration.
Cytochrome P450 3A4 (Homo sapiens), sequence (P08684 whole entry, looked up): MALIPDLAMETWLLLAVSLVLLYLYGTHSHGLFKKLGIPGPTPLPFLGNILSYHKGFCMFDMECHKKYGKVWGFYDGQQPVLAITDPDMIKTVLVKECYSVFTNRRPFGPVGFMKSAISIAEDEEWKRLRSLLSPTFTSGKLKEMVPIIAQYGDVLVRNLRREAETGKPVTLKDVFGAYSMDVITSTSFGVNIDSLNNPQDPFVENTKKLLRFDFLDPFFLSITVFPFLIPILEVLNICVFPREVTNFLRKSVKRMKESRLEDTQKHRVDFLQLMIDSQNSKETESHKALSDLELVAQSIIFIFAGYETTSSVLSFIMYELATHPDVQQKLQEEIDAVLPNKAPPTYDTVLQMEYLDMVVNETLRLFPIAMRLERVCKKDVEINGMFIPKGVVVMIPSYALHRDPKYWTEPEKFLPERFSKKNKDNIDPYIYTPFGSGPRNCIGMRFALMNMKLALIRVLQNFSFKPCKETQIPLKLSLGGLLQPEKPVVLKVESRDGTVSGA
Method in brief: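 Luminescent readout of luciferin produced by CYP3A4 (20 nM) dealkylation of Luciferin-PPXE, 25 uM (its KM). NADPH-driven reaction ran 60 min at RT after 10 min compound preincubation; data scaled to 57 uM ketoconazole as 100% inhibition.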

SMILES	activity change, negative = inhibition	Potency
O=C1C=CC2(OCCCO2)C(Br)=C1	-14% [at 11.4 µM]	
O=Cc1ccc(OC2C=CC(c3ccccc3)OC2CO)cc1 (stereo not given)	-9.85% [at 11.4 µM]	
COC(=O)NC(c1cccc(C)c1)[C@@]1(C(=O)OC)CCCC1=O (stereo not given in full)	-25.8% [at 11.4 µM]	
COc1ccc(O[C@H]2C=C[C@@H](c3ccccc3)O[C@H]2COC(=O)CC/C(C)=N/OCC[C@@H]2C=C[C@H](OC(C)=O)[C@H](COC(C)=O)O2)cc1		3.98 µM (active)
COc1cccc(/C=C/C2=CC3(C)CC2(C)C(c2cccc(OC)c2)CC3=O)c1 (stereo not given)		3.98 µM (active)
CCN1C(C)=C(C(=O)OC)C(c2ccccc2)N2C(=O)[C@@]3(C(=O)OC)O[C@@]12C1C(=O)N(C)C(=O)C13 (stereo not given in full)	-27.7% [at 11.4 µM]	
CC1CCC(C(=O)O)NC1c1cccc(N2CCCC2=O)c1 (stereo not given)	-12.3% [at 11.4 µM]	
CCCNC(=O)OC[C@H]1O[C@@H](CCO/N=C\[C@@H](NS(=O)(=O)c2ccc(C)cc2)[C@H](C)/C=C\CC(=O)OC)C=C[C@@H]1Oc1ccc(OC)cc1		3.16 µM (active)
CC(=O)c1ccc(C2C=CC(Oc3ccc(-c4ccccc4)cc3)C(CO)O2)cc1 (stereo not given)	0.0168% [at 11.4 µM]	
C=CCC1C=CC(OC(=O)OCC)C(COC(=O)OCC)O1 (stereo not given)	-26.9% [at 11.4 µM]	
CC1(C)OC(C(O)(c2cc(F)c(F)c(F)c2)c2cc(F)c(F)c(F)c2)C(C(O)(c2cc(F)c(F)c(F)c2)c2cc(F)c(F)c(F)c2)O1 (stereo not given)	-15% [at 11.4 µM]	
COC(=O)NC(c1cccc(F)c1)[C@]1(C(C)=O)CCCC1=O (stereo not given in full)	-13.9% [at 11.4 µM]	
COC(=O)C/C=C\[C@@H](C)[C@@H](/C=N\O[C@@H](C)c1cc(-c2c(C)cc(C)cc2C)no1)NS(=O)(=O)c1ccc(C)cc1		3.16 µM (active)
COc1ccc(/C=C/NC(=O)Cc2ccc(OC)c(OC)c2)cc1		3.16 µM (active)
O=C(/C=N/O)NCCCCNC(=O)/C=N/O	-14.7% [at 11.4 µM]	
COc1ccc(O[C@H]2C=C[C@@H](c3ccccc3)O[C@H]2COC(=O)CC/C(C)=N\O[C@@H](C)c2cn([C@H](CO)Cc3ccccc3)nn2)cc1		3.98 µM (active) and 5.01 µM (active)
CC12C=C(/C=C/c3ccc(Br)cc3)C(C)(C1)C(c1ccc(Br)cc1)CC2=O (stereo not given)		3.98 µM (active)
C=CCC1(c2ccccc2)Oc2ccc(C)cc2-c2nc3cc(Cl)c(Cl)cc3nc21 (stereo not given)	-28.2% [at 11.4 µM]	
OCC1OC(c2ccccc2)C=CC1Oc1cc(Cl)cc(Cl)c1 (stereo not given)	5.16% [at 11.4 µM]	
COC(=O)[C@@H]1CC[C@H](C)[C@@H](c2ccc(C)cc2)N1C(=O)c1ccc(/C=N\O[C@@H](C)c2cn([C@H](CO)Cc3ccccc3)nn2)cc1		1.26 µM (active) and 3.16 µM (active)

SMILES	activity change, negative = inhibition	Potency
CNc1ccccc1C(=O)OCC(=O)c1ccccc1	-18.7% [at 11.4 µM]	
CC12C=C(/C=C/C=C/c3ccccc3)C(C)(C1)C(/C=C/c1ccccc1)CC2=O (stereo not given)		3.98 µM (active)
CC12CC3OS(=O)OC3CC3C4C(C(OCc5ccccc5)C31)C42 (stereo not given)	-26.1% [at 11.4 µM]	
CC1C=CCCOC1c1ccccc1 (stereo not given)	-13.6% [at 11.4 µM]	
COc1ccc(OCC2CC3C(CCC(C)C3c3ccc(Br)cc3)C(=O)O2)cc1 (stereo not given)		3.98 µM (active)
COc1ccc(O[C@H]2C=C[C@@H](c3ccccc3)O[C@H]2COC(=O)CC/C(C)=N\OC[C@@H](O)[C@H]2O[C@H]3OC(C)(C)O[C@H]3[C@@H]2O)cc1		3.98 µM (active)
CCCCc1nc2c(c3c1CC(C)OC3)CN(CCC(C)C)CC2 (stereo not given)		3.98 µM (active)
COC(=O)NC(c1ccccc1)[C@]1(C(C)=O)CCCC1=O (stereo not given in full)	-20.1% [at 11.4 µM]	
CCOC(=O)[C@]1(C(NC(=O)OC)c2cccc(C)c2)CCCC1=O (stereo not given in full)	-23.1% [at 11.4 µM]	
COC(=O)/C=C/C1c2ccccc2C(OC)C1C (stereo not given)	-4.29% [at 11.4 µM]	
COC(=O)CC1=COC(O)C2C(CO)=CC[C@@H]12 (stereo not given in full)	-14.7% [at 11.4 µM]	
CC1CCC(C(=O)O)NC1c1ccc(-c2ccco2)cc1 (stereo not given)	-4.5% [at 11.4 µM]	
COC(=O)NC(CC(C)=O)c1ccc(F)cc1 (stereo not given)	-12% [at 11.4 µM]	
Cc1ccc(S(=O)(=O)N[C@@H](CCc2ccccc2)CC(=O)C(C)(C)C)cc1		1.58 µM (active)
C=C(C)C(O)/C=C/c1ccc(Br)cc1 (stereo not given)		3.98 µM (active)
CC12C=C(/C=C/c3ccc(F)cc3)C(C)(C1)C(c1ccc(F)cc1)CC2=O (stereo not given)	-18.4% [at 11.4 µM]	
CN1CCc2nc(-c3ccccc3)c(-c3ccccc3)cc2C1	-24.2% [at 11.4 µM]	
COC(=O)NC(c1ccccc1)C(C#N)C(=O)OC (stereo not given)	-16.5% [at 11.4 µM]	
CCOC(=O)OCC1OC(C#Cc2ccccc2)C=CC1Oc1cccc(N(C)C)c1 (stereo not given)		3.98 µM (active)
CC1CCC2C(=O)N3C(CCC(C)C3c3ccc(-c4ccco4)cc3)C(=O)N2C1c1ccc(-c2ccco2)cc1 (stereo not given)	-11.9% [at 11.4 µM]	
